SMILES strings stand for the structures. Hit rate of the full screen: of about 330,000 compounds, about 4,600 (1.4%) were called active. The sample holds actives, similar compounds and a random draw of the others, so the mix is not that of the screen. Unmarked numbers belong to inactive results.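 How the source made its calls: active means inhibition of 40% or more at the single tested concentration; inactive means the rest.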

Data on 93 molecules can be found in PubChem BioAssay AID463195 (Sanford-Burnham Center for Chemical Genomics, 2010).

A short description of the assay: growth inhibitors of isogenic TIM10 control yeast, primary screen, counter-screen for tim10-1 yeast inhibitor project, luminescence, uHTS (AID 463195).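 Further: wild-type TIM10 isogenic control strain grown at permissive 25 °C; 0% = DMSO yeast wells and 100% = minimal medium wells without yeast.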 As to conditions: S. cerevisiae TIM10 strain growth, BacTiter-Glo luminescence, 24 h; at 10 µM; active compounds read high. A general note: The purpose of a counterscreen is to sort out artefacts and off-target activity.
The term inhibition denotes the change of the read-out against control, counted positive when it falls. As for `O=C(Oc1cccc(C(=S)N2CCOCC2)c1)c1cccc(Cl)c1`, the inhibition is 17.1%. In the case of `COC(=O)[C@]1(C)N[C@H](CN(C)C(=O)c2ccc(C(C)(C)C)cc2)[C@@H]2C(=O)N(C)C(=O)[C@@H]21`, the inhibition was 3.29%. The result for `Cc1ccc(N(CC(O)CN2CCCC2)S(=O)(=O)c2ccccc2)cc1` (stereo not drawn) reads -2.21%. The result for `COc1ccc(C(=O)N2CC3(C)CC2CC(C)(C)C3)cc1OC` (stereo not drawn) reads 9.33%; that for `C/C(CC(=O)Nc1cccc(C(F)(F)F)c1)=N\NC(=O)C(=O)NCC(C)C`, 10.5%; that for `CCOc1ccccc1/C=c1\sc2nc(-c3ccco3)nn2c1=O`, 45% (active). Regarding `CC(=O)c1cnc(-c2ccccc2)s1`, the inhibition is 12.3%. With `O=C1C2C3C=CC(C4CC34)C2C(=O)N1c1nccs1` (stereo not drawn), the inhibition is -2.66%. In the case of `Cc1nc(-c2ccccc2)sc1C(=O)/C=C/N(C)C`, the inhibition was 7.98%. `Cc1cc(NC(=O)CSc2ncc(C(F)(F)F)cc2Cl)no1`: the inhibition is -8.23%.

For `CCCC1(C(=O)OCC)NC(c2ccc(N(C)C)cc2)C2C(=O)N(c3ccc4c(c3)OCCO4)C(=O)C21` (stereo not drawn), the inhibition was 4.95%.

On to `O=C(CCNC(=O)c1ccc(Br)cc1)Nc1cccc(S(=O)(=O)N2CCCCC2)c1`, for which the inhibition was -7.56%.

As to `Fc1ccc(Cn2nnnc2C(c2cccs2)N2CCCCCC2)cc1` (stereo not drawn), the inhibition is 23.6%. The result for `CC(Sc1nnc2c(n1)C1CCC2(C)C1(C)C)C(=O)Nc1ccccc1` (stereo not drawn) reads 14.6%. As to `COc1cc(/C=N/NC(=O)CCc2n[nH]c(=O)[nH]c2=O)ccc1O`, the inhibition is 5.01%.

Take `N/C(=N\OC(=O)Cc1ccccc1[N+](=O)[O-])c1ccc(Br)cc1`: the inhibition is 57.9% (active). Take `C=C(C)COc1ccc(-c2n[nH]c(C)c2-c2ccccc2)c(O)c1`: the inhibition was 45.6% (active). On to `CC1(C)CCSC(/C=C/c2ccccc2)=N1`, for which the inhibition was 59.5% (active).

As for `O=C(Nc1ccccc1F)c1ccc(S(=O)(=O)N2CCCCCC2)cc1`, the inhibition is 12.4%. The result for `Oc1c(Cl)cc(Cl)cc1/C=N/c1ncn[nH]1` reads 23.9%; that for `CC1CCCN(CCOCCOc2ccccc2-c2ccccc2)C1` (stereo not drawn), -0.424%; that for `CCSC1=C(C#N)C(=O)n2c1cc1c2CCCC1`, 63% (active). As to `CC(C)CC(COCc1ccc(Cl)cc1)N1CCN(C(=O)c2ccc(C(F)(F)F)cc2)CCC1=O` (stereo not drawn), the inhibition was 17.7%. On to `N#CCC(=O)N/N=C/c1cn(Cc2ccc3ccccc3c2)c2ccccc12`, for which the inhibition was -20.2%. For the molecule `Cc1ccc(NC(=O)c2ccc(Oc3ncccn3)cc2)cc1`, the inhibition is 9.43%. Turning to `CCn1nnc(NC(=O)c2cc(Cl)c(OC)c(Cl)c2)n1`, the inhibition is -27.2%.

Regarding `O=c1oc2ccccc2c(NC2CCCCC2)c1NS(=O)(=O)c1ccc(Cl)cc1`, the inhibition is 21.4%.

With `Cc1ccc(NC(=S)N/N=C2/CCCc3c(C)cc(C)cc32)cc1`, the inhibition is -3.6%.

Take `CCN(CC)CCN(C(=O)c1cc(Cl)sc1Cl)c1nc2cc3c(cc2s1)OCO3`: the inhibition is 23.3%. The result for `COc1ccc([N+](=O)[O-])cc1-c1nc2ccccc2nc1-c1ccccc1` reads 12.2%.

Turning to `Cc1ccccc1N(C(=O)Cc1cccs1)C(C(=O)NC1CCCCC1)c1cn(C)nc1C` (stereo not drawn), the inhibition is 18.5%. The result for `O=C1Nc2ccc([N+](=O)[O-])cc2C1=Nc1cccc(CO)c1` reads 8.6%; that for `O=C(O)CSc1ccc(S(=O)(=O)N2CCCC2)cn1`, 8.26%; that for `CCC(C)(C)n1nnnc1CN1CCN(c2nc3ccc(C)cc3cc2C#N)CC1`, 41.5% (active). `COc1ccccc1C1=Nc2cccc3cccc(c23)N1`: the inhibition is 8.32%. The result for `c1ccc(-c2nc(NCc3ccco3)c3ccccc3n2)cc1` reads 49.9% (active). Turning to `O=C(NC1CC1)C(Cc1ccccc1)NS(=O)(=O)c1ccccc1F` (stereo not drawn), the inhibition is -6.34%. As for `O=C(O)CC1(CC(=O)Nc2cccc(C(F)(F)F)c2)CCCC1`, the inhibition was -9.42%.

As to `CCCCC1(C(=O)OCC)NC(c2ccc(O)cc2)C2C(=O)N(c3ccccc3)C(=O)C21` (stereo not drawn), the inhibition was 58.8% (active). Take `C=CCO/N=C/C1=C(O)C(C(=O)OC)C(C)(C)CC1=O` (stereo not drawn): the inhibition was 6.77%. Turning to `CN1C(=O)/C(=N/OC(=O)c2ccccc2Br)c2ccccc21`, the inhibition was 68.9% (active). The result for `CCC(C)N(C(=O)Cn1nc(C)c([N+](=O)[O-])c1C)C1CCS(=O)(=O)C1` (stereo not drawn) reads 2.63%; that for `CC(C)CNC(=S)Nc1ccc(F)cc1`, 8.49%; that for `Cc1ccoc1C(=O)Nc1cccc(Oc2ccccc2)c1`, 55.2% (active).

In the case of `CNC(=O)NC(=O)C(OC(=O)c1cccc(S(=O)(=O)N2CCCCC2)c1)c1ccccc1` (stereo not drawn), the inhibition was 15.5%. For the molecule `N/C(=N/O)c1cccn1Cc1ccccc1[N+](=O)[O-]`, the inhibition was -10.5%. The result for `CC(=O)c1ccc(NC(=S)NC(=O)CC(C)C)cc1` reads 28.8%. With `Cc1ccccc1NCC(=O)N/N=C\c1ccc([N+](=O)[O-])s1`, the inhibition was 56% (active). Turning to `O=C(Nc1ccc(-c2csc(Nc3cccc(C(F)(F)F)c3)n2)cc1)c1cccc(C(F)(F)F)c1`, the inhibition is 14.2%. For `CC(C)[C@@H](C(=O)O)N(Cc1cccc(CN([C@H](C(=O)O)C(C)C)S(C)(=O)=O)c1)S(C)(=O)=O`, the inhibition was 10.1%. For the molecule `COc1ccc(CCNC(=O)c2cnc(Cl)c(Cl)c2)cc1`, the inhibition was -23.1%.

In the case of `COc1cccc(NC(C)=[N+](C)CCNS(=O)(=O)c2ccc(Cl)cc2)c1`, the inhibition is -4.11%. The result for `O=C(c1ccc(F)cc1)C1CCN(Cc2cn[nH]c2-c2ccccc2)CC1` reads 7.29%; that for `COc1cc(NS(=O)(=O)c2ccc3ccccc3c2)c2ncccc2c1`, 9.71%.

Consider `O=C(Nc1cccc(Cl)c1Cl)c1ccccc1NC(=O)C1CC=CCC1C(=O)O` (stereo not drawn), for which the inhibition was -0.652%. With `CSCCC(NC(=O)COc1ccccc1)C(=O)OCCOc1ccc(F)cc1` (stereo not drawn), the inhibition is -0.639%. For `COC(=O)c1ccc(C2C3=C(Nc4nnnn42)c2ccccc2OC3)cc1` (stereo not drawn), the inhibition was 27.5%.

Turning to `COc1ccc(C(=O)C[n+]2ccc(N)c(C)c2C)cc1`, the inhibition was -13.7%.

In the case of `CCn1c(CNS(=O)(=O)c2ccc(Cl)cc2)n[nH]c1=S`, the inhibition was -9.99%. On to `C/C(=N\Nc1cccc(C(=O)O)c1)c1ccc2c(c1)Nc1ccccc1S2`, for which the inhibition is 10.7%. Regarding `CCC1CCc2c(sc(NC(C)=O)c2C#N)C1` (stereo not drawn), the inhibition is 7.23%.

Turning to `COc1c(N2CCN(C(=S)Nc3ccccc3F)C(C)C2)c(F)cc2c(=O)c(C(=O)O)cn(C3CC3)c12` (stereo not drawn), the inhibition was 2.41%. With `COC(=O)c1sccc1NC(=O)COc1ccc(Cl)cc1`, the inhibition is 12.6%. `O=C(/C=C/c1ccc(N2CCOCC2)cc1)c1ccccc1`: the inhibition was 39.5%.

Consider `Cc1no[n+]([O-])c1COc1ccccc1/C=C1\NC(=S)NC1=O`, for which the inhibition is -3.3%. On to `C=CCSc1nnc(N2C(=O)C(O)=C(C(=O)c3ccco3)C2c2ccc(F)cc2)s1` (stereo not drawn), for which the inhibition is 1.92%. With `CSC1=N/C(=C\C=C\c2cccs2)C(=O)S1`, the inhibition was 46.2% (active).

Consider `CCC(C)NC(=O)c1nn(C)c(=O)c2ccccc12` (stereo not drawn), for which the inhibition is 1.61%. In the case of `CC(C)COc1ccc(C(=O)OCC(=O)NCCC2=CCCCC2)cc1`, the inhibition is 11.3%. With `COCCNC(=O)/C(C#N)=C/c1cccc(OCc2ccccc2)c1`, the inhibition was 55.7% (active). Consider `Nn1cnnc1N/N=C/c1cc([N+](=O)[O-])c(Cl)cc1Cl`, for which the inhibition was -10.5%. As to `COc1ccccc1C(=O)COC(=O)CSCC(=O)Nc1cc(C)on1`, the inhibition was 11.1%. Turning to `CCc1sc(C(=O)N2CCN(CC(=O)Nc3cccc(F)c3)CC2)cc1C`, the inhibition is 60.2% (active). As for `CC(=O)N1c2ccccc2N(Cc2ccc([N+](=O)[O-])cc2)C(=O)C1(C)C`, the inhibition is 27.8%. In the case of `O=C(Oc1ccc(F)cc1)N1CCOCC1`, the inhibition was 97.5% (active). The result for `O=C(CCc1nc(-c2ccccc2)no1)Nc1cccc(C(=O)NC2CC2)c1` reads -6.75%; that for `C=CCn1c2ccccc2c2nnc(SCc3[nH]c(=O)[nH]c3C(=O)CCCCC(=O)OCC)nc21`, 2.76%; that for `C=CCSC(CC)(CC)C(N)=O`, 2.57%. Turning to `CCOC(=O)C1=C(C)NC(=O)N(C(C)=O)C1c1ccc(Cl)cc1` (stereo not drawn), the inhibition is 29.2%. Take `COC(C/C=C/C(=O)[C@@H](C)OCc1ccccc1)OC`: the inhibition was 50.1% (active). The result for `CCc1ccc2nc(N(CCCN(C)C)C(=O)c3ccc4c(c3)OCCO4)sc2c1` reads 13.5%; that for `Cc1ccc(SCCC(=O)Nc2cc(C)on2)cc1`, 4.66%. For `CSc1nc2nc(-c3cccc(C(F)(F)F)c3)ccn2n1`, the inhibition is -28%. `Cn1cccc1Cc1nnc(SCC(=O)NCCc2ccccc2)n1-c1ccc(F)cc1`: the inhibition is 10.2%. The result for `O=C1N(c2ccccc2)C(=Nc2ccccc2)SC12CC2` reads 13.6%; that for `Cc1c(C)c(C)c(S(=O)(=O)NCCc2ccccn2)c(C)c1C`, 7.03%; that for `Cc1ccccc1N1CCN(C2CCCN(C(=O)c3ocnc3C)C2)CC1` (stereo not drawn), -0.332%. With `Cc1ccc2nc(-c3ccc(Br)cc3)cn2c1`, the inhibition was 40.3% (active). Take `COc1ccc(CN2CCNC(=O)C2CC(=O)N(C)Cc2ccccn2)cc1OC` (stereo not drawn): the inhibition is 10.2%. Regarding `CC1CCN(C(=S)c2cccc([N+](=O)[O-])c2)CC1`, the inhibition was 1.4%.

`CNC(=O)/C(C#N)=C/c1c(F)cccc1Cl`: the inhibition was 59.2% (active). The result for `C=CCn1c(Cn2nnc3ccccc32)nnc1SCC(=O)N/N=C/c1cc(Br)cc(OC)c1O` reads -12.4%; that for `COc1ccccc1C(=O)N/C(=C/c1ccco1)C(=O)Nc1ccc(C(=O)O)cc1`, -3.06%.
